Among all 310,000 compounds or so, about 14,000 (4.5%) showed an effect of 50% or more. Effects have a minus sign here. This excerpt belongs to a sample that is enriched for strong results.
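Note: peak tail current of the secondary pulse compared with the same well before compound.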

human ether-à-go-go-related gene (hERG) potassium channel, sequence (Q12809 whole entry, looked up): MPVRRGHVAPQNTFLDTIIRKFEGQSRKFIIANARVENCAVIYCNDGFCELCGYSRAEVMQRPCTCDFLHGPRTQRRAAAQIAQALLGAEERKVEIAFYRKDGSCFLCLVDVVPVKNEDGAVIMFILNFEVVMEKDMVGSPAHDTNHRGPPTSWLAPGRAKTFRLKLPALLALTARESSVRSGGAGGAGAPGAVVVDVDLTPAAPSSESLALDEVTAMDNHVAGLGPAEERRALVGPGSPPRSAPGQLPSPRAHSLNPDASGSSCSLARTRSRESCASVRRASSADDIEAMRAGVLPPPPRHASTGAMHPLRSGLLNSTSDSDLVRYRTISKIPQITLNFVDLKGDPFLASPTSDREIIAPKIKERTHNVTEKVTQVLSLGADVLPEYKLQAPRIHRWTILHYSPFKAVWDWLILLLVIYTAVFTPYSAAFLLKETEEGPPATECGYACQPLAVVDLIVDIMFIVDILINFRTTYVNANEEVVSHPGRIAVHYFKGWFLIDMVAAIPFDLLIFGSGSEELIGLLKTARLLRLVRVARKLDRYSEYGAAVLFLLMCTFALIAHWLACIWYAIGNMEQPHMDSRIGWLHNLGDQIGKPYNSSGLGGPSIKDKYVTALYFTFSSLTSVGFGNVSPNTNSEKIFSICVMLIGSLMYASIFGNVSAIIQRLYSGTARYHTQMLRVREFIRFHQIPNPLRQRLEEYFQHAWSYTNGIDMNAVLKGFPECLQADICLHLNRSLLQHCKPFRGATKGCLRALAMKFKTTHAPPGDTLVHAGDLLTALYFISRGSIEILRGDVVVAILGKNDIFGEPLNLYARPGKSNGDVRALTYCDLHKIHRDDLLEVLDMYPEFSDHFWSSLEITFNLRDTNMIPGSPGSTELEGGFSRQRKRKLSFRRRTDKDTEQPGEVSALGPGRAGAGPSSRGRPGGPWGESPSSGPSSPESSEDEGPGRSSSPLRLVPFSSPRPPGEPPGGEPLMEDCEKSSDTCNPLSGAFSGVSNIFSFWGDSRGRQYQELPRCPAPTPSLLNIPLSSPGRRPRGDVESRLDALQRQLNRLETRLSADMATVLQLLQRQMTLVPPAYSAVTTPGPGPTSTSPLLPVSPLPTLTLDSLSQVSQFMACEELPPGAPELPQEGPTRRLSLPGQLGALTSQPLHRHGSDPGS

The assay addresses human ether-à-go-go-related gene (hERG) potassium channel (human, UniProt Q12809). The experiment in a line: primary screen, population patch clamp on CHO cells stably expressing hERG; higher = less effect of the substance.
As for `COC(=O)c1ccc(/C=C/C(=O)OCC(=O)Nc2ncc(Cl)cc2Cl)cc1`, the “hERG current change (%, negative = inhibition) at 10uM” value amounted to -19.9%. As for `CCCCCCCCCCOC(=O)Cn1c(COc2ccc(Cl)cc2)[n+](C)c2ccccc21.[Cl-]`, the “hERG current change (%, negative = inhibition) at 10uM” value is given as -76.2%. For `Cc1cc(SCC(=O)NCCC2=CCCCC2)nc2ccccc12` the value was -10.9%. Turning to `Cn1c(=O)[nH]c(=O)c2c1nc(CN1CCN(c3cccc(Cl)c3)CC1)n2CCc1ccccc1`, the “hERG current change (%, negative = inhibition) at 10uM” value was -21.8%. Consider `CC(=O)Nc1ccc2nc(-c3cccn3C)[nH]c2c1`, for which the “hERG current change (%, negative = inhibition) at 10uM” value is 12.8%. As for `CC(C)CNC(=O)C1CCCN(S(=O)(=O)c2ccc(-n3cnnn3)cc2)C1` (stereo not drawn), the figure is -0.697%; as for `CCOc1cc2[nH]c(=S)n(CCCN3CCCC3=O)c(=O)c2cc1OCC`, -23.5%. For `Cc1ccc2c(c1)C1CN(C)CCC1N2C(=S)Nc1ccc(Cl)cc1Cl` (stereo not drawn) the value was -34.2%; for `COc1ccc(CN(C#N)c2nc(C)cc(C)n2)cc1`, 14.1%. `O=C(Cc1ccccc1)N1CCN(S(=O)(=O)c2ccc([N+](=O)[O-])cc2)CC1`: the “hERG current change (%, negative = inhibition) at 10uM” value is given as -64%. For `CCOc1ccc(CN(C)CC(=O)c2c(N)n(Cc3ccccc3)c(=O)n(CC)c2=O)cc1OC` the value was -75.5%.

As for `COC(=O)c1ccc(OC)c(CSc2nnc(COc3ccccc3)o2)c1`, the “hERG current change (%, negative = inhibition) at 10uM” value is reported as -17.7%. Take `O=C(NCC1CCCN(Cc2ccc3nonc3c2)C1)c1cccc(C(F)(F)F)c1` (stereo not drawn): the “hERG current change (%, negative = inhibition) at 10uM” value is -61.5%.

For `CCCCOC(=O)c1ccc(Nc2ccc([N+](=O)[O-])cn2)cc1`, the “hERG current change (%, negative = inhibition) at 10uM” value was 14.5%. Take `COc1cccc(C(=O)N2CCN(C(=O)COc3ccc4ccccc4c3)CC2)c1`: the “hERG current change (%, negative = inhibition) at 10uM” value came out at -47.4%. Consider `CCC(Oc1cc(Cl)ccc1Cl)C(=O)N1CCC2(CC1)OCCO2` (stereo not drawn), for which the “hERG current change (%, negative = inhibition) at 10uM” value is listed as 4.7%. For `C=C(C)c1cccc(C(C)(C)NC(=O)N2CCN(c3ccccc3OC)CC2)c1` the value was 4.28%; for `CNS(=O)(=O)c1cccc(C(=O)NCC(c2cccs2)N(C)C)c1` (stereo not drawn), -5.25%; for `Cc1ncc(CN2CCC(C(=O)Nc3ccc(-n4cccn4)cc3)CC2)s1`, -21.2%. Turning to `CC1CC(=O)Nc2ccccc2N1S(=O)(=O)c1cccc(F)c1` (stereo not drawn), the “hERG current change (%, negative = inhibition) at 10uM” value is reported as 9.89%. As for `CN1CCN(/C=C2\SC(=S)NC2=O)CC1`, the figure is 11.6%; as for `O=S1OCCN1c1ccccc1` (stereo not drawn), 10.4%. As for `CCOCCCNCc1ccc(OC)c(OC)c1.O=C(O)C(=O)O`, the figure is 3.24%; as for `COC(=O)C(C)Sc1ccc2nnc(-c3ccc(F)cc3)n2n1` (stereo not drawn), -27%.
